# Source: PubChem BioAssay
# HCV inhibitor: inhibitors of hepatitis C virus infection | Huh7.5.1 HCVcc-Cre infection, luciferase reporter, 44 h | Potency, µM (highest dose often 41.8 µM), inactives show top-dose activity change, negative = inhibition, hits mostly inhibitors | 340,000 compounds, 3.4% hits | AID 651820; active = well fitted inhibition curve with a large enough effect; inconclusive = small, poorly fitted or top-dose-only effect, or another doubt; inactive = no such curve, though single readings can be large or run the other way; also: potency is read from the fitted curve at half-maximal effect; % is scaled to controls: 0 for no effect and ±100 for the full control effect
#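 Infectious HCV cell culture screen: compound-treated cells (1,000/well, pre-plated 4 h) are infected with HCVcc-Cre at roughly 0.5 moi and grown 44 h. Infection is quantified by luciferase signal after 15 min substrate incubation at room temperature.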
# SARS PLpro yeast: SARS-CoV PLP inhibition in yeast | S. cerevisiae expressing SARS-CoV PLpro, growth rescue | Potency, µM (highest dose often 32.9 µM), without a hit: at the highest dose activity, positive = growth rescue, most hits filed as activators | 330,000 compounds, 0.19% hits; calls by dose curve; also: potency is read from the fitted curve at half-maximal effect; 0% is about no effect; nearly all actives have a fitted effect of over 55% in size
# LASV entry inh: blocks Lassa virus binding to or entry into cells | Lassa virus pseudotype entry inhibition, cell reporter | AID 540256 | Potency, µM (doses to about 37.9 µM), for the others: at the top dose activity change, negative = inhibition, actives largely listed as inhibitors | 300,000 compounds, 1.2% hits; calls by dose curve; tested in HEK293 cells; also: potency is read from the fitted curve at half-maximal effect; % is scaled to controls: 0 for no effect and ±100 for the full control effect; nearly all actives have a fitted effect of over 50% in size
# HCMV antiviral: human cytomegalovirus inhibition. HFF cells, HCMV-luciferase reporter, 72 h; stronger effect = lower value. activity change, negative = inhibition, % at 57.5 µM. 410,000 compounds, 4.5% hits; in the data active = activity change below about -60%; inconclusive = no clear call, values can overlap the other calls; inactive = above about -39%; also: % is scaled to controls: 0 for no effect and ±100 for the full control effect
#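 HFF cells seeded 16 h at 37C, treated with compounds, infected with luciferase-reporter HCMV at MOI 1 PFU/cell; luciferase read at 72 h post infection, normalized to buffer-only and Salinomycin controls.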
# FMDV antiviral: blocks foot and mouth disease virus; 410,000 compounds, 1.2% hits; Potency, µM (titrated, usually from 57.9 µM), inactives show at the top dose activity change, negative = inhibition, hits mostly inhibitors; FMDV antiviral cell-based qHTS; AID 1159524; calls by dose curve; tested in HEK293T cells; also: read-out not given here; potency is read from the fitted curve at half-maximal effect; % is scaled to controls: 0 for no effect and ±100 for the full control effect; nearly all actives have a fitted effect of over 45% in size
# Marburg entry inh: Marburg virus entry inhibition | Marburg virus pseudotyped entry inhibition, cell reporter | Potency, µM (doses to about 37.8 µM), for inactives: top-dose activity change, negative = inhibition, most hits filed as inhibitors | 300,000 compounds, 1.8% hits | AID 540276; calls by dose curve; tested in HEK293 cells; also: potency is read from the fitted curve at half-maximal effect; % is scaled to controls: 0 for no effect and ±100 for the full control effect
# Starred values were filed as active, the others as inactive; ? = inconclusive; nt = not tested or not shown; ! = not confirmed by another sample; [ ] = another dose, or the depositor's remark. Rows were chosen to be rich in hits. Some 8% of all compounds tested hit in one or more screens of this group.
SMILES,HCV inhibitor,SARS PLpro yeast,LASV entry inh,HCMV antiviral,FMDV antiviral,Marburg entry inh
CSc1nnc(C(C)(C)C)c(=O)n1/N=C/c1ccc(Cl)cc1,3%,0%,17%,4,-9%,-2%[14.2 µM]
Cc1ccsc1/C=N/N1CCN(c2ccccn2)CC1,-27%,-2%,15%[46.1 µM],-71*,8%,?
O=C(Nc1cccnc1)c1c(F)cccc1F,-15%,8%,-28%[14.3 µM],-104*,25%,4%
CCSc1ncc(Cl)c(C(=O)Nc2ccccc2)n1,-8%,26%,6%,-19,-19%,12%
C=CCn1c(C)cc(C(=O)COc2ccc(N(C)S(=O)(=O)c3ccc(NC(C)=O)cc3)cc2)c1C,8.9µM*,-1%,nt,-21,?,nt
Cc1ccc(N(CC(=O)Nc2cc(C)cc(C)c2)S(=O)(=O)c2c(C)noc2C)cc1,?,19%,nt,-85*,?,nt
COC(=O)c1ccc(OC(=O)CS(=O)c2ccccc2[N+](=O)[O-])cc1 (stereo not given),12%,-5%,8%,10,5%,2%[46.1 µM]
CNC(=S)N1N=C(c2ccc(OC)cc2)CC1c1ccc(N(C)C)cc1 (stereo not given),11µM*,15%,?,8,5%,?
O=C1[C@H]2CCCC[C@H]2C(=O)N1CCCCN1CCN(c2nsc3ccccc23)CC1,-28%,nt,nt,-61*,-28%,nt
CC(=O)Nc1ccc(/C=C(\C#N)C(N)=O)cc1,6%,-1%,-10%,-7,15%,?
O=C(NC(NC(=S)Nc1ccccc1C(=O)O)C(Cl)(Cl)Cl)c1cccc([N+](=O)[O-])c1 (stereo not given),-10%,3%,-1%,24,-4%,24%
Cc1ccc(S(=O)(=O)Cn2nnnc2CN2CCCC3(CCCCC3)C2)cc1,3%,-14%,?,-68*,nt,?
CC(C)CC1C(=O)N(Cc2cn(CC3CCCCC3)nn2)CCS(=O)(=O)N1Cc1ccc(-c2ccncc2)cc1 (stereo not given),nt,nt,14µM*,-5,-8%,nt
N[C@@]1(C(=O)O)CO[C@H]2[C@H](C(=O)O)[C@H]21,nt,nt,nt,nt,2%,nt
COCc1ccc(CN2CCCC(C(=O)Nc3ccccc3-c3ccc(OC)cc3)C2)o1 (stereo not given),-20%,-2%,nt,4,22%,nt
C(=C\c1nc(N2CCCCCC2)c2ccccc2n1)/c1ccccc1,?,-53%,-5%,?,40µM*,11µM*
CCOC(=O)C1=C[C@@H](C(C)(C)C)N(S(=O)(=O)c2ccc(C)cc2)[C@H]1c1ccc(C)cc1,nt,nt,nt,-76*,?,nt
CCCCNC(=O)CN1CCN(c2ncc(NC(=O)c3ccc(Cl)cc3)cc2C(=O)O)CC1,nt,nt,17%[46.1 µM],11,-16%,nt
CC(C)C1N(c2ccccc2)C(N)=C(C#N)C1(C#N)C#N (stereo not given),?,-1%,-18%,-66*,?,-21%
Cc1cc(NC(=O)Nc2ccc3c(ccn3C)c2)sn1,0.56µM*,nt,?,-5,45%,?
N#CCCn1c(=O)c(-c2cccs2)nc2cnc(N3CCNCC3)nc21,nt,nt,nt,nt,-15%,nt
CCOC(=O)c1c(C)n(-c2ccc(F)cc2)c2ccc(O)cc12,8.9µM*,1%,nt,nt,?,nt
O=C(Nc1ccc(F)c(Cl)c1)c1ccc2c(=O)n3c(nc2c1)CCCCC3,10µM*,-1%,?,-91*,-18%,?
O=C1c2oc3ccccc3c(=O)c2C(c2ccccc2F)N1Cc1ccc2c(c1)OCO2 (stereo not given),nt,nt,12%[46.1 µM],20,35%,21%[46.1 µM]
COc1ccc(N(CC(=O)Nc2ccc(C)cc2)S(=O)(=O)c2c(C)noc2C)cc1,10%,-2%,nt,-25,-23%,nt
SMILES,HCV inhibitor,SARS PLpro yeast,LASV entry inh,HCMV antiviral,FMDV antiviral,Marburg entry inh
CN(C)c1ccc(N/C=C/C(=O)c2ccco2)cc1,-13%,6%,?,50,-82%,3.7µM*
COc1ccccc1C1CN(Cc2cccc(C)n2)Cc2ccccc2O1 (stereo not given),nt,nt,nt,nt,0%,nt
O=C(N/N=C/c1ccc([N+](=O)[O-])o1)c1cc2ccccc2o1,?,-8%,nt,?,-37%,nt
O=C1Nc2ccccc2/C1=C/c1ccccc1Cl,?,-4%,?,37,-7%,?
COc1ccc(OC)c(CCNc2nc3cc(OC)c(OC)cc3c3nc(-c4cccnc4)nn23)c1,nt,nt,nt,4,-10%,12%[46.1 µM]
CC(C)CC1c2[nH]c3ccccc3c2CCN1CCCn1cccn1 (stereo not given),-7%,0%,11µM*,-12,-20%,4.5µM*
COc1cc(CNC(=O)c2cnn(-c3ncc4c(n3)-c3ccccc3CC4)c2C)cc(OC)c1OC,nt,nt,nt,nt,25%,nt
CC(C)c1ccc(NC(=O)c2cc3c(=O)[nH]c4ccccc4c3n2C)cc1,nt,nt,9%[46.1 µM],-23,0%,6%[46.1 µM]
O=C(CCN1C(=O)/C(=C/c2ccccc2Cl)SC1=S)N1CCOCC1,5.6µM*,4%,?,-38,-6%,?
Cc1cccc2nc(COc3ccc4ccccc4c3Br)cn12,-26%,2%,?,69,5%,10µM*
Cc1cccn2c(=O)c3cc(C(=O)NCc4ccc(F)cc4)c(=N)n(CCCN4CCOCC4)c3nc12,?,nt,nt,-35,4.5µM*,nt
COc1cccc(NC(=O)CSC2=NN3CCCC(=O)N=C3S2)c1,6%,-1%,-5%,15,?,-14%[46.1 µM]
COc1ccc(NC(=S)NC(NC(=O)c2cccc(Cl)c2)C(Cl)(Cl)Cl)c([N+](=O)[O-])c1 (stereo not given),11µM*!,-22%,?,-88*,-24%,-8%
CC(C)[C@@H]1CN=C(N)N1C[C@@H]1CCCN1C[C@H](C)N1C[C@@H](Cc2ccccc2)N(CCc2ccc(Cl)c(Cl)c2)C1=N,0.56µM*,3%,nt,nt,-3%,nt
O=C(COc1ccccc1F)Nc1ccc(OCc2cc(=O)n3ccccc3n2)cc1,nt,nt,?,-61*,16%,nt
CCOc1ccc(Nc2nc(C)c(NC(=O)c3cccc(OC)c3)c(Nc3ccc(OCC)cc3)n2)cc1,nt,nt,3%[46.1 µM],-12,?,11µM*
O=[N+]([O-])c1cnccc1Nc1ccccc1,2%,6%,10%,-13,-13%,-1%
Cc1ccccc1Nc1c(-c2ccncc2)nc2ccc(Cl)cn12,14%,-9%,19%[46.1 µM],-61*!,?,?
CCN(CC)CCNC(=O)c1cc2c(=O)n(C)c3cc(Cl)ccc3c2s1,nt,nt,5%[46.1 µM],12,1%,21%[46.1 µM]
C#CC[N+](C)(C)CCCCCCCCC,?,-11%,-10%,-95*,-10%,?
OC(CCN1CCCCC1)(c1ccccc1)C1C[C@@H]2C=C[C@H]1C2 (stereo not given in full),?,nt,nt,-1,-20%,nt
COc1ccc(/C=C/C(=O)Nc2nc3n(n2)C(c2ccc(F)cc2)C=C(c2ccccc2)N3)cc1 (stereo not given),nt,nt,2%[46.1 µM],-20,2%,20%[46.1 µM]
CCCCN1CC(c2nc3ccccc3n2CCCCOc2cccc(C)c2C)CC1=O (stereo not given),nt,nt,14%[46.1 µM],?,-1%,-1%[46.1 µM]
CCCc1ccc(OCc2ccc(C(=O)N3CCN(c4ccccn4)CC3)o2)c(OC)c1,?,-11%,33%[14.3 µM],54,?,23µM*
CSc1c(N(C)C)c(=O)c1=S,nt,nt,nt,-27,nt,nt
